Shiga inhibitor = Shiga toxin inhibition; actives 9.2% (n = 290,000); Vero cells, Shiga toxin protein synthesis inhibition reporter; inhibition, % at 38.7 µM; in the data active = inhibition mostly above about 28%, no sharp cut-off; inactive = mostly below about 43%
AmpC inh no detg = blocks E. coli AmpC beta-lactamase in detergent-free assay | Potency, µM (titrated, usually from 57.1 µM), most hits filed as inhibitors | P00811 | AID 485341 | AmpC nitrocefin hydrolysis, absorbance 480 nm, 0.0001% Triton | actives 0.52% (n = 330,000); note: nearly all actives have a fitted effect of over 20% in size
Target sequence (P00811 whole entry, looked up): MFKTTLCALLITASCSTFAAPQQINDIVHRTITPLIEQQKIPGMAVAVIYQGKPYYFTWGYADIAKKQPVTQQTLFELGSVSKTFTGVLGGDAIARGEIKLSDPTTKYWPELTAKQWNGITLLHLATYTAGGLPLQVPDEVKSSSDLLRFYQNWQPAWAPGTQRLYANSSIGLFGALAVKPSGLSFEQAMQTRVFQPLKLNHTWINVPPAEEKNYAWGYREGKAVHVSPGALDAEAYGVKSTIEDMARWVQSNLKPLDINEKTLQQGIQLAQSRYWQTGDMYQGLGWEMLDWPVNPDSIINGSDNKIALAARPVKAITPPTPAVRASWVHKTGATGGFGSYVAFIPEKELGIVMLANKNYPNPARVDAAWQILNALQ
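20 mM phosphate pH 7.0 + 0.01% (detergent screen) or 0.0001% Triton X-100; 5.3 nM AmpC reagent; cpd preinc 15 min RT; nitrocefin (800 uM stock) to start; A480 q20 s × 4 min; Activity was normalised to no-enzyme and no-compound control wells.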
AmpC detergent = AmpC beta-lactamase inhibition with detergent present. P00811. AmpC hydrolysis of nitrocefin, absorbance 480 nm, 0.01% Triton. Potency, µM (doses to about 114 µM), most hits filed as inhibitors. actives 0.041% (n = 370,000). AID 485294; note: nearly all actives have a fitted effect of over 25% in size
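AmpC (5.3 nM in the dispensed reagent) in 20 mM phosphate pH 7.0 with 0.01% (detergent screen) or 0.0001% Triton X-100 was preincubated with compounds for 15 min at room temperature. Nitrocefin was then added from an 800 uM solution, and hydrolysis was followed at 480 nm.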
Cycloheximide cs = counter-screen hit for Shiga toxin inhibitors, cycloheximide; cell reporter, cycloheximide protein synthesis inhibition counterscreen; max response, %; actives 12% (n = 300,000); in the data active = max response mostly above about 13%, no sharp cut-off; inactive = mostly below about 14%; note: read at 38.3 µM for the half of the compounds with a filed dose
NS1 inh = blocks influenza NS1 protein function. Potency, µM (series often up to 46.1 µM). actives 0.4% (n = 270,000). AID 2326; calls by dose curve; note: actives are rising curves; nearly all actives have a fitted effect of over 50% in size
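A cell-based growth assay was used: compounds that relieve NS1-induced slow growth of budding yeast raise OD600. Assay medium was yeast nitrogen base with ammonium sulphate and -URA supplement, pH 6.0, with 2% galactose.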
Each line names hits and unclear results; the compound was inactive in the other large screens. The full list was thinned out, with hits kept by preference. Unless noted, calls come from the whole dose curve; as a rule, active = well fitted curve in the direction sought with a large enough effect; inconclusive = small, poorly fitted or top-dose-only effect, or another doubt; inactive = no such curve, though single readings can be large; an effect the other way counts as inactive or inconclusive.

Cc1cc(C)cc(NC(=O)C2CCC(CNS(=O)(=O)c3ccc4c(c3)C(C)(C)C(=O)N4C)CC2)c1 (stereo unspecified)	none (no result: Shiga inhibitor, AmpC inh no detg, Cycloheximide cs, NS1 inh)
CCOc1ncccc1C(=O)OCC(=O)Nc1ccc2c(c1)CCC2	none (no result: Shiga inhibitor, AmpC detergent, Cycloheximide cs, NS1 inh)
CC(=O)c1cccc(NC(=O)CCn2nc(C)c(S(=O)(=O)N(C)C)c2C)c1	none (no result: Shiga inhibitor, AmpC inh no detg, Cycloheximide cs, NS1 inh)
CCCCNc1nc(Oc2ccc(OCC(N)=O)nn2)nc(N2CCOCC2)n1	none (no result: Shiga inhibitor, AmpC inh no detg, Cycloheximide cs, NS1 inh)
CCc1ccc(NC(=O)c2sccc2-n2cccc2)cc1	Cycloheximide cs 19.1
O=C(NC1=NCCS1)c1ccc(Cl)cc1	Shiga inhibitor 93, Cycloheximide cs 58
Cc1ccc(C(=O)Nc2ccc3nc(C)sc3c2)s1	Shiga inhibitor 112.5, Cycloheximide cs 43.5
COCCNc1oc(COc2cccc(C)c2)nc1C#N	Shiga inhibitor active, AmpC detergent inconclusive, Cycloheximide cs 19
CCOC(=O)c1ccc(NC(=O)c2cc(=O)c3cc(CC)ccc3o2)cc1	none (no result: Shiga inhibitor, AmpC inh no detg, Cycloheximide cs, NS1 inh)
c1ccc2c(NC3=NCCS3)cccc2c1	AmpC detergent inconclusive
CSc1ccccc1OCc1cc(C(=O)N(C)Cc2nonc2C)no1	Shiga inhibitor 189, Cycloheximide cs 59
CN1CCN(C2=C(Cl)C(=O)N(CCc3ccccc3)C2=O)CC1	Shiga inhibitor 40, Cycloheximide cs 48
COc1ccc(/C=N/NC(=O)c2cccc(NC(=O)c3ccc(Cl)cc3)c2)c(OC)c1	Shiga inhibitor 31.1, AmpC detergent inconclusive
CC1CCN(S(=O)(=O)N2CCN(C(=O)c3ccc4c(c3)OCO4)CC2)CC1	none
C1=C(CCNc2ncnc3nc[nH]c23)CCCC1	Shiga inhibitor 38, Cycloheximide cs 37
CC1=CC(=C(C#N)c2nc3ccccc3s2)C=C(C)N1c1ccc(F)cc1	none
N#Cc1cnc(SCC(=O)c2ccccc2)nc1N	NS1 inh inconclusive
N#Cc1nc(-c2ccc(F)cc2)oc1NCCCn1ccnc1	Shiga inhibitor 42, Cycloheximide cs 39 (no result: NS1 inh)
Clc1ccc(-c2csc(N3CCSCC3)n2)cc1	Shiga inhibitor 114, Cycloheximide cs 35
CCOc1ccccc1CNc1ncnc2c1nc1n2CCCC1	none (no result: Shiga inhibitor, AmpC inh no detg, Cycloheximide cs, NS1 inh)
CCCCCCSc1ncc(C#N)c(N)n1	Shiga inhibitor 37, AmpC detergent inconclusive, Cycloheximide cs 29
CCOC(=O)Cn1c(=O)n(Cc2ccco2)c(=O)c2ccc(C(=O)NC3CCCC3)cc21	none
CC(=O)Nc1ccc(C(=O)c2ccccc2)cc1	Cycloheximide cs 16
CN1CCN(c2nc3c(c(=O)n(C)c(=O)n3C)n2C)CC1	none (no result: Shiga inhibitor, AmpC inh no detg, AmpC detergent, Cycloheximide cs)
Cc1ccc(C2=NN(C(=O)CNCCO)C(c3cccs3)C2)cc1 (stereo unspecified)	Cycloheximide cs 42
Cc1ccsc1/C=C1\CCC(C2CCCC2)C1=O (stereo unspecified)	Shiga inhibitor 106, AmpC detergent inconclusive, Cycloheximide cs 44 (no result: NS1 inh)
O=C(CSCc1cccc(F)c1)NCc1ccccc1	Shiga inhibitor 173, Cycloheximide cs 48 (no result: NS1 inh)
COc1ccc(Cn2ccc3nc(C)c(C(=O)N4CCN(c5ccccc5F)CC4)cc3c2=O)cc1	none (no result: Shiga inhibitor, AmpC inh no detg, Cycloheximide cs, NS1 inh)
CC(=O)Nc1cccc(NC(=O)COc2ccccc2C)c1	Shiga inhibitor 33, AmpC detergent inconclusive, Cycloheximide cs 20
Cc1cccc(Nc2cc(C)c3c(O)cccc3n2)c1C	Shiga inhibitor 92, AmpC detergent inconclusive, Cycloheximide cs 32
C/C(CC(=O)N(C(C)C)C(C)C)=N\NC(=O)COc1ccc(Cl)cc1Cl	none (no result: NS1 inh)
O=C(Nc1ccc(OCc2cc(=O)n3c4c(sc3n2)CCCC4)cc1)c1cccc(F)c1	none (no result: Shiga inhibitor, AmpC inh no detg, Cycloheximide cs, NS1 inh)
CCN(Cc1ccccc1)S(=O)(=O)c1ccccc1Br	none (no result: Shiga inhibitor, AmpC detergent, Cycloheximide cs, NS1 inh)
Cc1ccc(C2=NCN(c3ccc(C(=O)O)cc3)C(=S)N2)cc1	Cycloheximide cs 39 (no result: NS1 inh)
CCOC(=O)c1noc2nc(C)n(Cc3ccc([N+](=O)[O-])cc3)c(=O)c12	none (no result: Shiga inhibitor, AmpC inh no detg, Cycloheximide cs, NS1 inh)
COc1ccccc1NC(=O)NC(=O)c1ccccc1	Shiga inhibitor 58.9, Cycloheximide cs 22.9
CCCCN1C(=O)/C(=C/C=C2/CC(C)(C)CN2C)SC1=S	Cycloheximide cs 30
COc1cc2c(cc1OC)C(CC(=O)O)N(C(=O)Nc1cc(OC)c(OC)c(OC)c1)CC2 (stereo unspecified)	none (no result: Shiga inhibitor, AmpC inh no detg, Cycloheximide cs, NS1 inh)
CCc1ccc(/C=C/C(=O)c2cc(Br)ccc(=O)c2O)cc1	AmpC inh no detg 28.2µM
COc1ccc(Cl)c2c1[nH]c1nc(SCc3ccccn3)nnc12	Shiga inhibitor 89.3, Cycloheximide cs 40.8 (no result: NS1 inh)
COc1ccc(CCNC(=O)Cn2cc(C(=O)c3ccc(Cl)cc3)c(=O)c3ccc(C)nc32)cc1OC	none (no result: Shiga inhibitor, AmpC inh no detg, Cycloheximide cs, NS1 inh)
Cc1ccc2c(=O)cc(C(=O)Nc3sc4c(c3C(=O)NCc3cccnc3)CCCC4)oc2c1C	none (no result: Shiga inhibitor, AmpC inh no detg, Cycloheximide cs, NS1 inh)
CCOC(=O)CSc1nc2ccccc2c(=O)n1C	none
CC(C)(C)c1cc(-c2n[nH]c(=S)n2-c2ccccc2F)n[nH]1	Shiga inhibitor 74, Cycloheximide cs 40
CCOc1ccc(CCNC(=O)c2cc(=O)[nH]c3ccc(S(=O)(=O)N4CCCCC4)cc23)cc1OCC	none (no result: Shiga inhibitor, AmpC inh no detg, Cycloheximide cs, NS1 inh)
O=C1C(C2=C(O)c3ccccc3C2=O)=Nc2ccccc21	Shiga inhibitor 65, AmpC detergent inconclusive, Cycloheximide cs 25
CN(C(=O)CSc1nnc(-c2cccnc2)o1)C1CCCCC1	none (no result: Shiga inhibitor, Cycloheximide cs, NS1 inh)
CC(C)[C@@H]1NC(=O)[C@H](CCCCN)NC(=O)[C@@H](Cc2c[nH]c3ccccc23)NC(=O)[C@H](Cc2ccc(O)cc2)NC(=O)[C@@H](NC(=O)[C@H](N)Cc2ccccc2)CSSC[C@@H](C(=O)N[C@@H](Cc2c[nH]c3ccccc23)C(N)=O)NC1=O	none (no result: AmpC inh no detg, AmpC detergent, NS1 inh)
Cn1nc(-c2ccc(Cl)cc2)cc1NC(=O)Nc1ccccc1	Shiga inhibitor 65.8, Cycloheximide cs 31.4
O=C(c1ccc2c3n(nc2c1)-c1ccc(Cl)cc1CO3)N1CCOCC1	Shiga inhibitor 56, Cycloheximide cs 21
COCC(=O)N(Cc1cc2cc(C)ccc2[nH]c1=O)c1ccccc1	Cycloheximide cs 11.7
CC(=C/c1ccco1)/C=N/N1CCN(c2ccccc2)CC1	Shiga inhibitor 86.4, Cycloheximide cs 46.4
Cc1ccc(O)c(NC(=O)c2noc3c2CCCCC3)c1	Shiga inhibitor 185, Cycloheximide cs 42 (no result: NS1 inh)
Cc1ccccc1OCC(=O)N/N=C/C=C/c1ccccc1	none (no result: NS1 inh)
CC(=O)Nc1cccc(Oc2cnc3ccccc3n2)c1	Shiga inhibitor 45.7, Cycloheximide cs 17.2
O=C(O)Cc1ccc2sc(-c3ccccc3)nc2c1	none
CCCc1cc(=O)oc2c3c(ccc12)OCN(Cc1ccccc1OC)C3	none (no result: Shiga inhibitor, AmpC inh no detg, Cycloheximide cs, NS1 inh)
COc1ccc(CCNC(=O)CSc2cn(CCNC(=O)c3c(F)cccc3F)c3ccccc23)cc1OC	none (no result: Shiga inhibitor, AmpC inh no detg, Cycloheximide cs, NS1 inh)
CC(C)(C)C(=O)COC(=O)c1cccc(NC(=O)c2ccco2)c1	Cycloheximide cs 26.8
Cc1ccc(NC(=O)Nc2ccon2)cc1Cl	Shiga inhibitor 50, AmpC detergent inconclusive, Cycloheximide cs 28

Assay outcomes: PubChem BioAssay, National Center for Advancing Translational Sciences (NCATS)
